From article PMC5540273 (PLoS ONE, 2017) come the findings set out here.

Test systems include AAK1; ABL1-nonphosphorylated; ABL1-phosphorylated; ABL2; ACVR1B; ACVR1; ACVR2A; ACVR2B; ACVRL1; ADCK4; AKT1; AKT2; AKT3; ALK; ANKK1.
Holding throughout (conditions): concentration: 1 μM, replicates: in singlicate; n = 1
The next assay relates to T1, ADCK3.
T1 construct: gene CABC1

The subject of a further assay is T2, AMPK-alpha1.
T2 construct: gene PRKAA1

The test system of the next assay is T3, AMPK-alpha2.
T3 construct: gene PRKAA2

The subject of the next assay is T4, ARK5.
T4 construct: gene NUAK1

The subject of the next assay is T5, ASK1.
T5 construct: gene MAP3K5

Structures are written as SMILES.
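Further: KINOMEscan kinase panel screen.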

`Clc1ccc(-c2nn3ncccc3c2-c2ccnc(Nc3ccc4c(c3)OCCO4)n2)cc1` [GW829116]: the “%Inh” value worked out at 0% in the assay with AAK1; 61% in the assay on ABL1-nonphosphorylated; 7% in the assay on ABL1-phosphorylated; 0% in the assay with ABL2; 28% with ACVR1B; 0% in the assay with ACVR1. For the same molecule, the “%Inh” value in the assay on ACVR2A was 14%; in the assay with ACVR2B it was 54%; in the assay with ACVRL1 it was 4%; in the assay on ADCK3 it was 16%; in the assay with ADCK4 it was 90.4%; with AKT1 it was 13%. The “%Inh” value in the assay with AKT2, in the assay on AKT3, in the assay on ALK, with AMPK-alpha1, in the assay on AMPK-alpha2 and in the assay with ANKK1 was 0% each time. Moreover, the “%Inh” value with ARK5 and with ASK1 was 0% throughout.

Take `Nc1ncc(-c2cccnc2)c2scc(-c3ccc4c(c3)CCN4C(=O)Cc3ccccc3)c12` [GSK683281]: the “%Inh” value with AAK1 is given as 24%; with ABL1-nonphosphorylated, 94.1%; with ABL1-phosphorylated, 54%; in the assay with ABL2, 62%; with ACVR1B, 0%; in the assay on ACVR1 it was 0%. Further, the “%Inh” value in the assay with ACVR2A is listed as 0%; in the assay on ACVR2B it was 0%; in the assay on ACVRL1 it was 3%; with ADCK3, 5%; with ADCK4 it was 32%; with AKT1, 0%. In addition, the “%Inh” value was 21% in the assay on AKT2; 0% in the assay on AKT3; 29% in the assay on ALK; 97.4% in the assay on AMPK-alpha1; 20% in the assay on AMPK-alpha2; 19% in the assay on ANKK1. In addition, the “%Inh” value in the assay on ARK5 is given as 32%; with ASK1, 22%.

For the molecule `Cn1cc(-c2[nH]c3cc(NC(=O)[C@H](N)C4CCCCC4)cc4c3c2C=NNC4=O)cn1`, the “%Inh” value in the assay with AAK1 is given as 99.5%; in the assay on ABL1-nonphosphorylated, 95.7%; with ABL1-phosphorylated, 97.5%; in the assay with ABL2, 30%; in the assay with ACVR1B, 3%; with ACVR1, 58%. For the same molecule, the “%Inh” value in the assay on ACVR2A is 81%; with ACVR2B, 44%; with ACVRL1, 0%; in the assay on ADCK3, 0%; in the assay on ADCK4, 0%; in the assay with AKT1 it was 60%. Further, the “%Inh” value with AKT2 is 45%; with AKT3, 36%; in the assay with ALK it was 91.3%; in the assay on AMPK-alpha1, 94.1%; in the assay with AMPK-alpha2, 81%; in the assay with ANKK1, 95.7%. Further, the “%Inh” value amounted to 92.2% with ARK5 and 0% in the assay with ASK1.

Take `Cl.c1ccc(-c2ccc3c(Nc4ccc5[nH]ncc5c4)ccnc3c2)nc1` [GW440137]: the “%Inh” value in the assay with AAK1 is reported as 18%; in the assay with ABL1-nonphosphorylated, 63%; in the assay with ABL1-phosphorylated it was 73%; with ABL2, 28%; in the assay on ACVR1B it was 1%; with ACVR1 it was 71%. The “%Inh” value with ACVR2A was found to be 57%; in the assay with ACVR2B it was 94.6%; in the assay on ACVRL1, 19%; in the assay with ADCK3 it was 3%; with ADCK4, 38%; in the assay with AKT1, 0%. For the same molecule, the “%Inh” value in the assay on AKT2 was determined as 0%; with AKT3 it was 0%; with ALK, 31%; with AMPK-alpha1 it was 0%; in the assay on AMPK-alpha2 it was 0%; in the assay with ANKK1, 14%. Moreover, the “%Inh” value with ARK5 was found to be 11%; in the assay on ASK1 it was 0%.

On to `Cc1ccc(C(=O)Nc2ccc(Nc3ccnc4cc(-c5nccs5)ccc34)cc2O)cc1.Cl` [GW494702], for which the “%Inh” value in the assay on AAK1 is reported as 4%; with ABL1-nonphosphorylated, 57%; in the assay with ABL1-phosphorylated, 12%; in the assay with ABL2, 12%; in the assay with ACVR1B, 0%; in the assay with ACVR1 it was 18%. The “%Inh” value with ACVR2A amounted to 0%; in the assay on ACVR2B, 19%; in the assay with ACVRL1, 0%; in the assay on ADCK3 it was 1%; in the assay with ADCK4, 34%; with AKT1, 12%. In addition, the “%Inh” value in the assay with AKT2 is 6%; in the assay with AKT3, 0%; with ALK, 0%; in the assay with AMPK-alpha1, 20%; in the assay with AMPK-alpha2, 0%; in the assay on ANKK1, 21%. Besides, the “%Inh” value with ARK5 came to 14%; in the assay with ASK1 it was 9%.

For the molecule `C[C@@H]1CC[C@@H](C(=O)Nc2ccccc2)CN1c1cc(-c2ccc3c(N)n[nH]c3c2)nc(N)n1` [GSK2286062], the “%Inh” value in the assay with AAK1 came out at 18%; in the assay on ABL1-nonphosphorylated, 0%; in the assay with ABL1-phosphorylated, 0%; with ABL2, 2%; in the assay with ACVR1B it was 0%; in the assay on ACVR1, 0%. Also, the “%Inh” value in the assay with ACVR2A is given as 0%; in the assay on ACVR2B, 0%; in the assay with ACVRL1, 0%; with ADCK3, 29%; in the assay with ADCK4, 14%; in the assay with AKT1 it was 0%. Further, the “%Inh” value in the assay with AKT2 came out at 7%; with AKT3, 0%; with ALK it was 0%; in the assay on AMPK-alpha1, 13%; in the assay on AMPK-alpha2, 0%; with ANKK1, 3%. Further, the entries for the “%Inh” value in the assay on ARK5 and with ASK1 were 19% and 0%, respectively.

On to `COc1cc(Nc2nccc(-c3c(-c4cccc(NC(=O)c5c(F)cccc5F)c4)nn4ncccc34)n2)cc(OC)c1OC` [GSK327238], for which the “%Inh” value with AAK1 is 13%; in the assay with ABL1-nonphosphorylated, 92.9%; in the assay on ABL1-phosphorylated it was 24%; in the assay with ABL2, 80%; in the assay with ACVR1B it was 14%; in the assay with ACVR1, 0%. For the same molecule, the “%Inh” value was found to be 0% with ACVR2A; 0% in the assay with ACVR2B; 0% in the assay on ACVRL1; 0% with ADCK3; 93.7% with ADCK4; 0% with AKT1. The “%Inh” value is listed as 11% with AKT2; 17% in the assay on AKT3; 20% with ALK; 9% in the assay on AMPK-alpha1; 48% in the assay with AMPK-alpha2; 29% with ANKK1. The figures for the “%Inh” value in the assay with ARK5 and with ASK1 were 97.4% and 0%, respectively.

Turning to `Oc1cc(Nc2ccnc3cc(I)ccc23)ccc1F` [GW552771], the “%Inh” value in the assay with AAK1 is recorded as 10%; in the assay on ABL1-nonphosphorylated, 99.1%; with ABL1-phosphorylated, 99.6%; in the assay with ABL2, 91.7%; in the assay on ACVR1B it was 54%; in the assay with ACVR1, 97.4%. The “%Inh” value in the assay with ACVR2A amounted to 100%; with ACVR2B it was 93.7%; with ACVRL1, 69%; with ADCK3, 19%; in the assay with ADCK4, 38%; in the assay with AKT1 it was 0%. Further, the “%Inh” value was 16% with AKT2; 0% in the assay with AKT3; 34% in the assay on ALK; 15% with AMPK-alpha1; 1% with AMPK-alpha2; 0% with ANKK1. The results for the “%Inh” value in the assay on ARK5 and with ASK1 were 18% and 0%, respectively.
